SMARCA2 act: activators of SMARCA2 function. activation, % at 9.1 µM. MG213 cells, MMTV-luciferase reporter, dexamethasone, overnight. AID 652017. 370,000 tested, 1% active; in the data active = activation above about 7.8%;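 also: 0% = vehicle wells and 100% = reference activator wells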
DAX1 inh-1: inhibits human nuclear receptor DAX1. P51843. HEK293 Gal4-DAX1 luciferase reporter, luminescence. inhibition, % at 6.75 µM. 340,000 tested, 0.99% active. AID 504766;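 active = inhibition above the mean over all tested compounds plus 3 SD, cut at about 4.2% in these data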;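 also: 0% = DAX1-transfected cells with DMSO and 100% = empty-vector control cells with DMSO; inhibition shows as a rise in luminescence from relieved DAX1 repression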
Target sequence (P51843 207-470 limits assumed): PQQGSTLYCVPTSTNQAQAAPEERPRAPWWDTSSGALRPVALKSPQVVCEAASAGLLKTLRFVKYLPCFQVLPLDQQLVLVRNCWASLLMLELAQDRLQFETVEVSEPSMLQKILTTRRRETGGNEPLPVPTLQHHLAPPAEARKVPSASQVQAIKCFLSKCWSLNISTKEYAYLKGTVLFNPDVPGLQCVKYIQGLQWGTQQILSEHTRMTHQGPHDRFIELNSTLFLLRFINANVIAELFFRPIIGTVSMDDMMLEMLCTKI
hgDAF-12 ag: hgDAF-12 agonism, primary luciferase screen; HEK293 GAL4-hgDAF12 UAS-luciferase reporter, agonist luminescence; normalized to butyrate control; activation, % at 6.8 µM; 370,000 tested, 1.8% active; AID 687014;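 active = activation above a cutoff set at the mean of all screened compounds plus 3 SD, cut at about 10% in these data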;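 also: 0% = DMSO wells and 100% = sodium butyrate wells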
DAX1 inh-2: blocks DAX1 repression of SF-1 activated StAR promoter; 370,000 tested, 1.1% active; HEK293T StAR-luciferase reporter, SF-1/DAX-1 repression relief; AID 652010; inhibition, % at 6.8 µM;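 active = inhibition above the mean over all tested compounds plus 3 SD, cut at about 3.6% in these data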;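 also: 0% = DAX-1 cells with DMSO and 100% = cells lacking DAX-1 with DMSO; higher inhibition means more luminescence from relief of DAX-1 repression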
hcDAF-12 act: activators of H. contortus DAF-12 nuclear receptor; 370,000 tested, 1.4% active; AID 652067; HEK293 hcDAF-12 lit1-tk-luc reporter, luminescence; 0% DMSO, 100% Δ7-dafachronic acid; activation, % at 6.8 µM;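 active = activation above the mean of all tested compounds plus 3 SD, cut at about 5.5% in these data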;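 also: 100% = response to 3 µM Δ7-dafachronic acid high control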
ssDAF-12 act: S. stercoralis DAF-12 activation, primary screen; 370,000 tested, 1% active; HEK293 ssDAF-12/GRIP1 lit1-tk-luc reporter, luminescence; % of 3 µM dafachronic acid response; activation, % at 6.8 µM; AID 652126;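 active = activation above the mean over all tested compounds plus 3 SD, cut at about 0.9% in these data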;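 also: 0% = DMSO-only wells and 100% = 3 µM delta7-dafachronic acid wells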
DAX1 conf: confirmation of human DAX1 (NR0B1) inhibitors; HEK293T StAR-promoter luciferase reporter, SF-1/DAX-1 repression; inhibition, % at 6.8 µM; AID 652134; 2,400 tested, 87% active; shares compounds with DAX1 inh-2;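 active = inhibition above the average of every tested compound plus 3 SD, cut at about 3.8% in these data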;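 also: 0% = DAX-1 cells with DMSO and 100% = no DAX-1 control cells with DMSO; active compounds raise luminescence by relieving repression of the StAR reporter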
SF1 mutant ctr: nonselective inhibitor or artifact in SF-1 mutant DAX1 counter-screen; AID 652136; HEK293 StAR-luciferase, SF-1 AF2 mutant, luminescence; inhibition, % at 6.8 µM; 2,400 tested, 78% active; shares compounds with DAX1 inh-2;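 active = inhibition above the mean of all tested compounds plus 3 SD, cut at about 3% in these data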;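 also: 0% = DAX-1 transfected cells with DMSO and 100% = cells without DAX-1 with DMSO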
Active calls of the source: *; x = no result shown. A selection: hits, their analogues and other compounds. The true share with any hit is near 4.8%.

SMILES | SMARCA2 act | DAX1 inh-1 | hgDAF-12 ag | DAX1 inh-2 | hcDAF-12 act | ssDAF-12 act | DAX1 conf | SF1 mutant ctr
Oc1[nH]c2ccccc2c1C1=NCCCC1 | -1 | 1 | -1 | 0 | -1 | -1 | x | x
COc1ccc(-c2nnc(SCC(=O)Nc3ccc(Oc4ccccc4)cc3)n2Cc2ccco2)cc1 | -4 | x | 1 | -2 | 0 | -1 | x | x
CC(C)Oc1cccc(C(=O)NC(=S)Nc2cccnc2)c1 | 5 | 1 | 7 | 1 | 2 | 0 | x | x
Cc1cc(O)c(C(C)C)cc1NC(=O)c1ccccc1Cl | 1 | -2 | 0 | 0 | -1 | -1 | x | x
COc1ccc(Cc2c(-c3cccc(Br)c3)nc3ccc(Br)cn23)c(C)c1 | 7 | x | 4 | 5.1* | 1 | 0 | 3 | 3.5*
COc1ccccc1N1CCN(CC(=O)Nc2ccc3c(c2)OCCO3)CC1 | -4 | 2 | 0 | 0 | -2 | -1 | x | x
COc1ccc(C(=O)Nc2nnc(SCC(=O)NC3CCCC3)s2)c(OC)c1 | 7 | 1 | 11* | 10* | 3 | 2.3* | 8.4* | 3
Cc1sc(-c2cccnc2)nc1OC(=O)C1CC1 | -1 | 0 | 2 | 0 | -1 | 0 | x | x
C/C(=N\NC(=O)c1cc2c(s1)CCC(C)C2)c1ccc[nH]1 (centres undefined) | 2 | 2 | 8 | 6.2* | 6 | 0 | 7.3* | 4.4*
CCc1nnc(NC(=O)c2ccc(OC)cc2OC)s1 | 0 | 0 | 12* | 6.8* | 6.1* | 0 | 13* | 5.7*
O=C(Nc1ccc(F)c(Cl)c1)c1csc([C@@H]2C[C@H](O)[C@@H](CO)O2)n1 | -3 | x | 2 | 4.7* | 3 | -1 | 3 | 2
COc1ccc(C(=O)CSc2nccn2C)c(OC)c1 | 7 | 1 | 11* | 6.9* | 3 | 0 | 5.5* | 3
O=c1oc2ccc(Cl)cc2cc1-c1nnc(Nc2cccc(C(F)(F)F)c2)s1 | 1 | 1 | 3 | 1 | 0 | -1 | x | x
Cc1ccc(-n2c(COc3cccc(C)c3)n[nH]c2=S)cc1 | -2 | 4.8* | -1 | 1 | -2 | -1 | x | x
CCNc1nc(Cl)nc(NCCOc2ccc(C)cc2)n1 | -2 | 1 | -1 | 1 | 0 | -1 | x | x
CC(=O)c1ccc(N2Cc3ccccc3/C2=N\C(=O)Nc2ccc(Cl)cc2)cc1 | 4 | 2 | 12* | 1 | 2 | 1 | x | x
COc1ccc(/C(N)=N/OC(=O)C2CCCCC2)cc1 | 4 | 1 | 9 | 5.9* | 0 | 0 | 8.9* | 5.8*
CCc1ccc2nc(N(CCN(C)C)C(=O)c3ccc4ncsc4c3)sc2c1 | 2 | 0 | 9 | 7.6* | 1 | 0 | 8.0* | 5.4*
O=C(Nc1ccc(Cl)cc1[N+](=O)[O-])c1ccc2c(c1)OCCO2 | 0 | 0 | 6 | 4.7* | 2 | -1 | 10* | 4.2*
Fc1ccc(-c2nnc(-c3ccc(Cl)cc3Cl)o2)cc1 | 4 | 2 | 12* | 5.3* | 5 | 0 | 8.3* | 3.6*
CCOC(=O)c1ccc2[nH]c(C)c(C)c2c1 | 7.9* | 0 | 7 | 2 | 1 | -1 | x | x
C=CCN1c2ccccc2Sc2cnccc21 | -5 | 0 | 2 | -1 | -2 | -2 | x | x
Cc1ccccc1C(=O)Nc1nnc(SCC(=O)NC2CC2)s1 | 6 | 2 | 8 | 7.4* | 4 | 0 | 6.1* | 3.6*
O=C(COc1ccccc1)NCC(=O)NC1=NCCS1 | 1 | 1 | -1 | -1 | 0 | -1 | x | x
CCc1cccc2c(C(=O)CSc3nnc(-c4ccncc4)n3C)c[nH]c12 | 1 | 0 | -1 | 0 | 1 | 0 | x | x
SMILES | SMARCA2 act | DAX1 inh-1 | hgDAF-12 ag | DAX1 inh-2 | hcDAF-12 act | ssDAF-12 act | DAX1 conf | SF1 mutant ctr
O=C(Nc1ccccc1)c1cccc(N2CCCC2=O)c1 | 3 | 0 | 12* | 0 | 2 | -1 | x | x
Cc1ccc(S(=O)(=O)NCC(=O)N(CC(=O)NCc2ccco2)C2CCCC2)cc1 | 0 | 1 | 1 | 0 | 0 | -1 | x | x
COc1ccccc1N1CCN(C(=O)c2cc3cc(F)ccc3[nH]2)CC1 | -3 | -1 | 2 | 0 | 5.8* | 0 | x | x
Cc1ccc(C2=[N+]([O-])C3(CCCCC/C3=N\O)N(O)C2(C)C)o1 (centres undefined) | 6 | 0 | -2 | 0 | 0 | -1 | x | x
O=C(NCCOc1ccc(Cl)cc1)c1ccc2c(c1)OCCO2 | 5 | 1 | 6 | 5.8* | 2 | -1 | 7.5* | 5.4*
Cc1ccc(C)c(-c2nc3cc(N)ccc3o2)c1 | -7 | -2 | -7 | -1 | -5 | -2 | x | x
CCOc1cc(N2CCC(O)CC2)ccc1Nc1ncc2c(n1)N(C)c1ccccc1C(=O)N2C | 4 | x | -8 | 5.9* | 4 | 0 | 0 | -9
CCOc1ccc(-c2nc(N)nc(C)c2-c2ccc(Cl)cc2)c(O)c1 | 1 | 1 | 0 | 0 | 0 | -2 | x | x
O=C(Nc1ccc(Cl)c(Cl)c1)N1CCCCCC1 | 4 | 1 | 7 | 5.3* | 0 | 0 | 8.8* | 4.8*
O=S1(=O)c2ccc(N3CCC[C@@H]3CO)cc2O[C@H]2CCN1C2 | -1 | x | -3 | 0 | 2 | -1 | x | x
Cc1ccc(S(=O)(=O)N(C)CC(=O)Nc2cc(C)ccn2)cc1 | 3 | 3 | 10* | 4.6* | 5 | 0 | 6.8* | 5.2*
O=C(Nc1ccccc1)C(=O)Nc1ccc2c(c1)N(C(=O)C1CC1)CCC2 | 2 | 2 | 11* | 6.0* | 3 | 0 | 4.1* | 0
Cn1ncc([N+](=O)[O-])c1C(=O)Nc1ccccc1Cl | 0 | -1 | 0 | 0 | -1 | -2 | x | x
COc1ccccc1/C=C/C=N/n1c(-c2ccco2)n[nH]c1=S | 0 | -1 | 1 | 0 | -1 | -1 | x | x
CCOC(=O)CN1C(=O)N2C[C@H]3CON(C)[C@H]3C[C@H]2c2ccccc21 | 2 | x | 4 | 0 | 1 | -1 | x | x
Clc1ccc2nc(CSc3nnc4ccccn34)cn2c1 | 4 | 3 | 9 | 5.1* | 5.6* | 0 | 14* | 8.8*
CCCN(C(=O)CSc1nnnn1C)C1CCS(=O)(=O)C1 (centres undefined) | 0 | 1 | 2 | 0 | 0 | -1 | x | x
CC1=CC2=NC(=O)/C(=C\c3cccn3CCOc3ccccc3C)C(=N)N2O1 | -1 | 1 | -2 | -1 | -4 | -2 | x | x
Cc1ccc(Nc2n[nH]c(C)c2[N+](=O)[O-])c(C)c1 | 4 | 0 | 9 | 2 | 4 | -1 | x | x
